DUSP3 inh – blocks human VHR1 dual specificity phosphatase; P51452; recombinant VHR phosphatase, pNPP absorbance; inhibition, % at 13.3 µM; 0.52% of 290,000 active; in the data active means inhibition above about 50%
RecA intein inh – blocks M. tuberculosis RecA intein splicing; P9WHJ3; cell-free RecA intein splicing, fluorescence; inhibition, % (concentration not given with the values); 0.75% of 290,000 active; in the data active means inhibition above about 30%;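 further: 0% = vehicle wells and 100% = reference inhibitor control wells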
Target sequence (P9WHJ3 whole entry, looked up): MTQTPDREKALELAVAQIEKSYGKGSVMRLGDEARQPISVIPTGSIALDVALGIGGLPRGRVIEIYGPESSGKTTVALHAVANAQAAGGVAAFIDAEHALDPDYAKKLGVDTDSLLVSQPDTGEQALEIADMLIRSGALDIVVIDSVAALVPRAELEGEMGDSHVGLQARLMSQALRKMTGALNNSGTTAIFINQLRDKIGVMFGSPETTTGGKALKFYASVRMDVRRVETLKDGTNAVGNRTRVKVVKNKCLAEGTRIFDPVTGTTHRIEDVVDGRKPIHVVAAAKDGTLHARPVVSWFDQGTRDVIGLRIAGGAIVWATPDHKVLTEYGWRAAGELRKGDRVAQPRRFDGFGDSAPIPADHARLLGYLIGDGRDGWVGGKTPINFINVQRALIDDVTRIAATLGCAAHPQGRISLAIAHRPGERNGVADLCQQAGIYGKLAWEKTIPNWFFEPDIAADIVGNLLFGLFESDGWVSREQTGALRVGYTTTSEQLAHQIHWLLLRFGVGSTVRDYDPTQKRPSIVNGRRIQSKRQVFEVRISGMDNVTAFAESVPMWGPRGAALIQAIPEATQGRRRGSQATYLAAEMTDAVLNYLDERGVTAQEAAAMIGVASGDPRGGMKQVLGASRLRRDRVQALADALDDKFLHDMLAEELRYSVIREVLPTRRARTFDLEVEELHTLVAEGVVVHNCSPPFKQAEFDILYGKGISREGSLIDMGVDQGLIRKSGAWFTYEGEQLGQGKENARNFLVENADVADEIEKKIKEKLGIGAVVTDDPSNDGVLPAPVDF
CCHF vOTU inh – blocks the CCHF virus ovarian tumor domain protease; CCHFV vOTU protease, Pep-AMC fluorescence; inhibition, % at 11.5 µM; 0.55% of 370,000 active; AID 651958; further: 0% = vehicle wells with enzyme and 100% = no enzyme wells
3CLpro inhibitor – SARS-CoV 3CLpro protease inhibition; recombinant SARS-CoV 3CLpro, quenched FRET peptide cleavage; inhibition, % at 6 µM; 0.14% of 290,000 active; AID 1706; in the data active means inhibition above about 12%
FBA Mtb inh – inhibits M. tuberculosis FBA enzyme. P9WQA3. purified M. tuberculosis FBA, fluorescence read-out. inhibition, % at 1 µM. 2.3% of 360,000 active. AID 588726; in the data active means inhibition above about 27%;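 further: 0% = vehicle and 100% = reference inhibitor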
GDH-TPI inh – GDH-TPI coupled enzyme inhibition counter-screen; GDH-TPI coupled enzyme counterscreen, NADH absorbance; inhibition, % at 4.8 µM; 1.2% of 360,000 active;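 further: 0% = DMSO wells and 100% = wells lacking the enzyme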
Numbers without * were called inactive. Shown are actives, neighbours in structure and some others; about 4.7% of the full set was active somewhere. Unless noted, no stated cut-off is given here; in the data, active means inhibition above about 30%; inactive means the rest.

Results for O=c1[nH]n2c(=O)c3c([nH]c2c1N=Nc1cccc(Cl)c1)CCC3 ?
DUSP3 inh: -8; RecA intein inh: 8; CCHF vOTU inh: 23; 3CLpro inhibitor: 2; FBA Mtb inh: -21; GDH-TPI inh: 9

Results for COc1ccc(-c2nc3ccccc3nc2-c2ccc(OC)cc2)cc1 ?
DUSP3 inh: 2; RecA intein inh: 2; CCHF vOTU inh: -4; 3CLpro inhibitor: 4; FBA Mtb inh: 10; GDH-TPI inh: 22

Results for Cc1cc(OCC(=O)C(C)(C)C)c2c(-c3ccccc3)cc(=O)oc2c1 ?
RecA intein inh: 6; CCHF vOTU inh: 12; 3CLpro inhibitor: -3; FBA Mtb inh: 1; GDH-TPI inh: 6

What do the screens show for `Cc1ccc(S(=O)(=O)N2C[C@H]3C(=O)C[C@@H](c4ccc(Cl)cc4)N(S(=O)(=O)c4ccccc4C)[C@H]3C[C@H]2c2ccccc2)cc1`?
CCHF vOTU inh: 10; FBA Mtb inh: -3; GDH-TPI inh: 6

Results for CNc1oc(-c2cccs2)nc1C#N ?
DUSP3 inh: 14; RecA intein inh: -2; CCHF vOTU inh: -229; 3CLpro inhibitor: -4; FBA Mtb inh: active; GDH-TPI inh: 23

Results for COc1ccccc1N1CCN(C(=O)/C=C/c2c(Cl)nc3ccccn23)CC1 ?
DUSP3 inh: 15; RecA intein inh: 0; CCHF vOTU inh: 9; 3CLpro inhibitor: 0; FBA Mtb inh: 0; GDH-TPI inh: 47*

What do the screens show for `COc1ccc(/C=N/NC(=O)c2cccnc2)cc1COc1ccc(NC(C)=O)cc1`?
DUSP3 inh: -3; RecA intein inh: -1; CCHF vOTU inh: 14; 3CLpro inhibitor: 1; FBA Mtb inh: -8; GDH-TPI inh: 31*

Results for CNc1cncc(-c2ccc(S(C)(=O)=O)cc2)n1 ?
CCHF vOTU inh: -316; FBA Mtb inh: 171*; GDH-TPI inh: 16

What do the screens show for `O=C(N/N=C\c1ccc(COc2ccc([N+](=O)[O-])cc2)o1)c1ccc(Cl)cc1`?
DUSP3 inh: 6; RecA intein inh: 0; CCHF vOTU inh: 6; 3CLpro inhibitor: -1; FBA Mtb inh: 0; GDH-TPI inh: 42*

What do the screens show for `C=CCNc1cccc2c1S(=O)(=O)N[C@H](CC(C)C)CO2`?
CCHF vOTU inh: 8

Results for CC(=O)c1ccc(Nc2nc(C(N)CC(C)C)cs2)cc1 (stereo unspecified) ?
CCHF vOTU inh: 14; FBA Mtb inh: 7; GDH-TPI inh: 32*

What do the screens show for `COc1ccc(Nc2nc(Nc3ccc(OC)cc3OC)nc(N3CCN(C)CC3)n2)c(OC)c1`?
DUSP3 inh: 4; RecA intein inh: 1; CCHF vOTU inh: -5; 3CLpro inhibitor: 0; FBA Mtb inh: 0; GDH-TPI inh: 4

How did CC(C)(C)OC(=O)N1CCC[C@H]1C(=O)N/N=C/c1ccc2nccnc2c1 do in these assays?
DUSP3 inh: -12; RecA intein inh: -3; CCHF vOTU inh: 18; 3CLpro inhibitor: 7; FBA Mtb inh: 0; GDH-TPI inh: 9

What do the screens show for `C[C@@H]1CC=C[C@H]2[C@H]1C(=O)N(Cc1ccccc1)[C@H]2c1ccc(F)c(Br)c1`?
DUSP3 inh: 15; RecA intein inh: 32*

How did COCC(=O)N1CCC(n2nccc2NC(=O)CCOc2ccccc2)CC1 do in these assays?
DUSP3 inh: 56*; RecA intein inh: 0; CCHF vOTU inh: 7; 3CLpro inhibitor: -6; FBA Mtb inh: 3; GDH-TPI inh: -2

Results for Cc1nn(CCC(N)=O)c2nc(-c3cccs3)cc(C(F)(F)F)c12 ?
DUSP3 inh: 16; RecA intein inh: 5; CCHF vOTU inh: -129; 3CLpro inhibitor: -5; FBA Mtb inh: 153*; GDH-TPI inh: 31*

Results for COCCCNC(=O)c1c(N)n(-c2ccc(S(N)(=O)=O)cc2)c2nc3ccccc3nc12 ?
DUSP3 inh: 21; RecA intein inh: -140; CCHF vOTU inh: -154; 3CLpro inhibitor: -1; FBA Mtb inh: active; GDH-TPI inh: 25

Results for CCCC1(C2CCCC2)NC(=O)NC1=O (stereo unspecified) ?
CCHF vOTU inh: 6; FBA Mtb inh: -3; GDH-TPI inh: 6

Results for Cc1cc(C)c(C#N)c(N2CCOCC2)n1 ?
DUSP3 inh: -9; RecA intein inh: 1; CCHF vOTU inh: -2; 3CLpro inhibitor: -1; FBA Mtb inh: 25; GDH-TPI inh: 8

Results for CCOC(=O)N1CCN(CC(=O)c2ccc(O)c(C)c2O)CC1 ?
DUSP3 inh: 14; RecA intein inh: -4; CCHF vOTU inh: -4; 3CLpro inhibitor: -3; FBA Mtb inh: -3; GDH-TPI inh: 1

What do the screens show for `Cc1cccc(NC(=O)C2CC(O)CN2C(=O)Oc2ccccc2)c1` (stereo unspecified)?
DUSP3 inh: 2; RecA intein inh: -3; CCHF vOTU inh: -9; 3CLpro inhibitor: 0; FBA Mtb inh: -3; GDH-TPI inh: 0

What do the screens show for `C[C@@H]1CN([C@@H](C)CO)C(=O)c2cc(Br)cnc2O[C@H]1CN(C)Cc1ccccc1C(=O)O`?
CCHF vOTU inh: -6; FBA Mtb inh: 2; GDH-TPI inh: 2

How did Nc1ccccc1N=Cc1ccc(-c2cccc(Cl)c2)o1 do in these assays?
DUSP3 inh: 5; RecA intein inh: 0; CCHF vOTU inh: -93; 3CLpro inhibitor: -2; FBA Mtb inh: 146*; GDH-TPI inh: 12

How did O=C(O)c1cc2ccc3ccccc3c2oc1=O do in these assays?
DUSP3 inh: 4; RecA intein inh: -37; CCHF vOTU inh: -124; 3CLpro inhibitor: 0; FBA Mtb inh: 196*; GDH-TPI inh: 10

What do the screens show for `CC(=O)NCCn1c(SCC(=O)NCCc2ccc(S(N)(=O)=O)cc2)nc2ccccc2c1=O`?
DUSP3 inh: 10; RecA intein inh: -1; CCHF vOTU inh: 5; 3CLpro inhibitor: 2; FBA Mtb inh: -1; GDH-TPI inh: -5

Results for Cc1cc(C)n2nc(C(=O)OCC(=O)Nc3cc(S(=O)(=O)N4CCOCC4)ccc3Cl)nc2n1 ?
CCHF vOTU inh: 0; FBA Mtb inh: 2; GDH-TPI inh: 6

What do the screens show for `COc1ccc(S(=O)(=O)N2CCOc3ccccc32)cc1`?
DUSP3 inh: -2; RecA intein inh: 3; CCHF vOTU inh: -3; 3CLpro inhibitor: -4; FBA Mtb inh: 154*; GDH-TPI inh: -3

Results for S=C1SC2(CCCCCC2)NC2=C1CCCCC2 ?
CCHF vOTU inh: 6; FBA Mtb inh: -8; GDH-TPI inh: 13

What do the screens show for `O=C(NC1CCCC1)c1cc2c(=O)n3ccccc3nc2s1`?
CCHF vOTU inh: -264; FBA Mtb inh: 178*; GDH-TPI inh: 19

What do the screens show for `CCOC(=O)CNC(=O)N(CCOC)CC1CCCN(C2Cc3ccccc3C2)C1` (stereo unspecified)?
DUSP3 inh: 19; RecA intein inh: 3; CCHF vOTU inh: 5; 3CLpro inhibitor: -4; FBA Mtb inh: active; GDH-TPI inh: -8

What do the screens show for `O=C1CC(c2cccnc2)=NN1c1ccccc1`?
DUSP3 inh: 27; RecA intein inh: 64*; CCHF vOTU inh: 6; 3CLpro inhibitor: 9; FBA Mtb inh: 0; GDH-TPI inh: 6
